Unmarked numbers belong to inactive results. How the calls were made is not given here.

This test deals with Pantothenate synthetase (Mycobacterium tuberculosis (strain ATCC 25618 / H37Rv)) (UniProt P9WIL5). Kind of test: Recombinant Mtb pantothenate synthetase (PanC) inhibitors, coupled enzyme, confirmatory (AID 375).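 Further: 0% = full reaction with vehicle and 100% = no enzyme background.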 To be noted: coupled enzyme assay; at 10 µM, stronger effect = higher value.
Chain of Pantothenate synthetase (Mycobacterium tuberculosis (strain ATCC 25618 / H37Rv)) (P9WIL5 whole entry, looked up): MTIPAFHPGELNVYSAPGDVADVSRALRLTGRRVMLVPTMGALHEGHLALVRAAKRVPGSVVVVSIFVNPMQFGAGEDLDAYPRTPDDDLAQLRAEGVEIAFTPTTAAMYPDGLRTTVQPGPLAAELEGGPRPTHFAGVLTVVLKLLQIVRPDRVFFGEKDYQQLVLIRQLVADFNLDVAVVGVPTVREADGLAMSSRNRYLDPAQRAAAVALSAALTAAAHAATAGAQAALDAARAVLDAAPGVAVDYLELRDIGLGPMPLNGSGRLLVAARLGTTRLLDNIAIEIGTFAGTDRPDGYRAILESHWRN
In the case of `CCN(CC)C(=O)c1ccc(O)c(OC)c1`, the inhibition – broadly, the relative decrease from the control value, in per cent – is 0%. In the case of `O=C(Nc1ccc(F)cc1F)NC1CC(=O)N(Cc2ccccc2)C1` (stereo not given) it was 1%. For `O=C(NCC1CCCO1)C1CC(c2ccc(Cl)c(Cl)c2)=NO1` (stereo not given) the value was 0%.

With `CCOC(=O)C1=C(O)CCn2c1nc1ccccc12`, the inhibition was 2%. On to `Cc1ccc(CNC(=O)C2CCN(S(=O)(=O)c3c(C)noc3C)CC2)cc1`, for which the inhibition is 3%. As for `COc1cc(C)nc(OCCNC(=O)COc2ccc(Cl)cc2C)n1`, the inhibition was 5%. For `O=C(Nc1cccnc1)c1ccc2c(c1)OCO2` the value was 0%.

For `COc1ccc(N2CCN(CCCNS(=O)(=O)c3c(C)noc3/C=C/N(C)C)CC2)cc1`, the inhibition was 15%.

Regarding `CCOC(=O)c1oc2ccccc2c1CSc1nnnn1-c1ccc(OC)cc1`, the inhibition was 1%. On to `CCOc1ncccc1C(=O)Nc1ccc2c(C)cc(=O)oc2c1`, for which the inhibition is 7%. For `COc1ccc(C)cc1S(=O)(=O)N1CCN(S(=O)(=O)c2cc(C)ccc2OC)CC1` the value was 5%. For `COc1cccc(-c2csc3nc[nH]c(=O)c23)c1` the value was 3%. For `Cc1cc(C)c2c(=O)n(CC(=O)NCCCN3CCN(c4ccccc4F)CC3)sc2n1` the value was 0%. As for `COCn1c(COc2ccccc2)nc2ccccc21`, the inhibition is 0%. In the case of `CCC(=O)Nc1cc(Cl)ccc1N1CCN(C(=O)CC)CC1` it was 0%; in that of `COc1ccccc1-c1nnc(SCC(=O)NC2CCCCC2)o1`, 0%; in that of `COc1ccc(OC)c(NC(=O)C2C3CC4OC(=O)C2C4C3)c1` (stereo not given), 0%. In the case of `CCC(C(=O)Nc1ncccn1)(C(F)(F)F)C(F)(F)F` it was 0%; in that of `C=C(C)C1Cc2c(C)nn(-c3nc(C)cc(C)n3)c2C1` (stereo not given), 0%.

Turning to `COc1cc(-c2nc(S(=O)(=O)c3ccccc3)c(N3CCOCC3)o2)cc(OC)c1OC`, the inhibition is 8%. For `O=C(NC(=O)c1ccc(Cl)cc1)Nc1cc(N2CCCCC2)ncn1` the value was 0%. In the case of `O=C(c1cnc2sccn2c1=O)N1CCc2ccccc2C1` it was 0%; in that of `COC(=O)c1ccc(NC(=O)CN2C(=O)CSC2=O)cc1`, 5%; in that of `CCCc1nc2ccccc2c2nc(N)nn12`, 5%. In the case of `NC(=O)c1ccccc1NC(=O)CN1CCOCC1` it was 6%; in that of `COc1ccc(Cl)cc1C(=O)n1nc(C)cc1C`, 0%.

For the molecule `COc1cc(C(=O)Nc2cc(Cl)ccc2C)c(-n2cnnn2)cc1OC`, the inhibition is 9%. For `Cc1onc(-c2ccccc2Cl)c1C(=O)N1CCc2ccccc21` the value was 0%; for `CCOC(=O)c1ccc(NC(=O)COc2ccc(-n3cnnn3)cc2)cc1`, 0%. For `CCn1cc(S(=O)(=O)CC(=O)Nc2ccc(OC)cc2)c2ccccc21`, the inhibition is 1%. As for `COc1ccccc1NC(=O)N1CCN(c2cccc(C(F)(F)F)c2)CC1`, the inhibition was 4%. For `O=c1c[n+]([O-])c2ccccc2n1OCc1ccccn1` the value was 4%.

For the molecule `Cc1ccc(NC(=O)c2cc(-c3ccc(C)o3)nc3ccccc23)nc1`, the inhibition is 0%. For `Cc1noc(/C=C/N(C)C)c1S(=O)(=O)N1CCCC(C(=O)N2CCCCC2)C1` (stereo not given), the inhibition was 7%. In the case of `Cc1ccc(C)c(OCC(O)CN2C(C)CCCC2C)c1` (stereo not given) it was 0%; in that of `O=S(=O)(NCCc1ccccn1)c1cccs1`, 3%; in that of `N#Cc1nc(COc2ccccc2Cl)oc1N1CCCCCC1`, 0%.

As for `Cc1ccc(C(=O)Nc2c(C(=O)N3CCOCC3)cnn2-c2ccccc2)cc1`, the inhibition was 0%. Consider `CN(CCNC(=O)c1ccc(N2CCCC2=O)cc1)CCc1ccccc1`, for which the inhibition was 0%.

As for `CN(C)c1ccc(O)c2c1CC1CC3[C@@H](N(C)C)C(=O)C(C(N)=O)=C(O)[C@]3(O)C(=O)C1=C2O` (stereo not given in full), the inhibition was 0%.

The values above are taken from PubChem BioAssay.
